Source: the OligoGym collection

The sequences below were run against NOL7 (assay: pooled miR-30 sensor sort-seq; sequence = guide strand). Conditions: shRNA.
Further: reference of the scale not given here.

Row | Sequence | sensor-assay potency score (higher = more potent)
1 | TTAGTCTGTGAAGCTGTGGTTA | -0.246
2 | TTGTACTTTAACTTTCTTGGAG | -0.0182
3 | TAACTTCTTTCACCTTTCCTGG | -0.398
4 | TTAACTTCTTTCACCTTTCCTG | -0.368
5 | AACTTATTTACAGTAGTCCTGT | -0.21
6 | TTCGATGAACAGCTCCTCGCGT | -0.6

Each sequence was assayed against NOLC1 in the same assay as above. Conditions: shRNA.

Row | Sequence | sensor-assay potency score (higher = more potent)
7 | TTGCTTTTTAGGTACAGTCTTC | -0.681
8 | TTGACCTGGACAGAGATTGAGC | -0.52
9 | TTAGCTTTCTTAGCCACTGGTC | -0.169
10 | TTTAGTCTGAGCTTTAACTGTC | 0.463
11 | TTTGGTGAACTTCAAAACCTGA | -0.529
12 | TTAGGTACAGTCTTCTTGGGGG | 0.125
13 | TTGCTTTAGAGACTACTGCCTT | -0.589
14 | TAACTTTCGCTCTGGGACCTTG | -0.857
15 | TTGCCTGTAACTTTCGCTCTGG | 0.151
16 | TTTAGGTACAGTCTTCTTGGGG | -0.268

The sequences below were run against NOMO3 in the same assay as above. Conditions: shRNA.

Row | Sequence | sensor-assay potency score (higher = more potent)
17 | TAACTCATCTACCATCTCCTGC | -0.337
18 | TTATTTTGTATTTTCCAGGGAG | 0.546
19 | TGTTGCAACAATGTCAGCCAGC | -0.925
20 | TTTGGTGCAATTTTGATGGTGA | 0.652
21 | TATCTGACCACAGACACTGAAC | -1.06
22 | TAGAACGCTTGCTCAAACCGGT | 0.161
23 | TGGAACACCATCTCCTTCGGGT | -0.53
24 | TTGGTGTACAGCTTTATCTCGA | 0.0866
25 | TTGTCTTCTGTTTCTTGGCTTG | -0.491
26 | TATGATGTTTACATCATCGATG | -0.855
27 | TTATTCATCTGCTTGACGGTGT | 0.998
28 | TTCACCTTCCTCATTGCCGTTT | -0.31
29 | TTGTCTCTTTGCATCTTCTGGG | -0.0196
30 | TAAAGCTTGACCCATAACGTAG | -0.74
31 | TAACAGTGATTTTCTCTCCAGA | -0.602
32 | TTGATCTCCACGTCCGACTTGA | 0.49

What follows are sequences tested against NOTCH4 in the same assay as above. Conditions: shRNA.

Row | Sequence | sensor-assay potency score (higher = more potent)
33 | TTAGGGTTCTTAAATAGCGATA | -1.36
34 | TTCTTGGTTCCAACTTAGGGGT | -0.898
35 | TTTAGGGTTCTTAAATAGCGAT | -1.06
36 | ATATATAGGAAAGAACATCTTA | -0.0997
37 | TTGAGCAGTTCTGTCCATCGTA | 0.59
38 | TTGGCTGAACAGAAGTCCCGAA | -0.0674
39 | TTGGGACTGACAAGCATCGAGT | -0.743
40 | TTTCTGGTCCTTACATATCTGC | -1.07
